HTT promoter inh – HTT promoter inhibition; AID 1508623; Potency, µM (top dose mostly 57.5 µM), usual class: inhibitors; HEK293 HTT promoter firefly luciferase reporter, 24 h; actives 0.93% (n = 48,000); further: nearly all actives have a fitted effect of over 50% in size
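Firefly luciferase signal from promoter-reporter HEK293 cells was scaled between vehicle (0%) and zero RLU (-100%). Compounds were tested at final concentrations of up to 57.5 uM over 24 h at 37 degrees C. PTC124 at 50 uM final served as control inhibitor.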
p53null 39C kill – kills p53 null cells at the nonpermissive temperature; H1299 p53-null (neo) cells, 39C, ATPlite viability, 24 h; Potency, µM (top dose mostly 46.1 µM), most hits filed as cytotoxic; AID 904; actives 0.97% (n = 55,000); further: nearly all actives have a fitted effect of over 50% in size
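Concentration-response (up to 46 uM) was run for 24 h at the nonpermissive 39C on H1299-p53A138V or H1299-neo cells. ATP content was measured with ATPlite luminescence. AC50 values were Hill-modeled after normalizing between DMSO and 100 uM tamoxifen killing.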
HTT-AS act – activators of huntingtin-antisense promoter activity. Potency, µM (top dose mostly 57.5 µM), hits mostly activators. HEK293 HTT-AS promoter firefly luciferase reporter, 24 h; response scale: percent change from vehicle, -100% = no light. actives 0.24% (n = 48,000); further: nearly all actives have a fitted effect of over 55% in size
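Quantitative HTS used concentration series of up to 57.5 uM final on HEK293 luciferase reporter cells, 24 h at 37 degrees C. Readout was Dual-Glo firefly luminescence.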
p53null 32C kill – selectivity test: cytotoxicity in p53 null cells, permissive temperature. H1299-neo p53 null cells, ATP luminescence, 24 h, 32C. Potency, µM (highest dose often 46.1 µM), actives largely listed as cytotoxic. actives 0.62% (n = 55,000). AID 903; further: nearly all actives have a fitted effect of over 55% in size
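Luminescent ATP readout gave cell viability of p53-null H1299-neo cells after a 24 h compound exposure at the permissive 32C. Titrations ran up to 46 uM, and AC50s were fitted with the standard Hill equation.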
Large screens that a line does not name were inactive. In the library only some 1.9% were active in any assay of this set; here they are far more common. The call rests on the fitted dose curve; in most records, active means well fitted curve in the direction sought with a large enough effect; inconclusive means small, poorly fitted or top-dose-only effect, or another doubt; inactive means no such curve, though single readings can be large; an effect the other way counts as inactive or inconclusive.

COc1cccc2sc(NC(=O)c3ccc4c(c3)OCCO4)nc12	p53null 39C kill 7.94µM, HTT-AS act inconclusive, p53null 32C kill 7.94µM
CCc1ccc2nc(N3CCN(C(=O)C4CC4)CC3)sc2c1	HTT-AS act inconclusive
Cc1ccc(NC(=O)c2oc3c(c2C)-c2[nH]ncc2CC3)c(Cl)c1	HTT-AS act 2.2µM
O=C(Nc1ccc(OC(F)(F)F)cc1)c1noc2c1CCCC2	HTT-AS act 1.12µM
CCCOc1ccc(-c2nc3ccccc3c(=O)o2)cc1	p53null 39C kill 5µM, HTT-AS act inconclusive, p53null 32C kill 16µM
COc1cc(NS(=O)(=O)c2cc(Br)cc3c2N(C(=O)C2CC2)CC3)cc(OC)c1	HTT promoter inh 16µM, p53null 39C kill inconclusive, p53null 32C kill 7.9µM
CCCCN(C)CCCNC(=O)c1ccc2nc(N3CCCCC3)sc2c1	HTT promoter inh inconclusive
O=C(O)C1=CO[C@@H](O[C@@H]2O[C@H](CO)[C@H](O)[C@H](O)[C@H]2O)[C@@H]2C(CO)=CC[C@H]12	none (no result: p53null 39C kill, p53null 32C kill)
O=C(Nc1ccccc1)N1CCN(c2ccc(F)cc2)CC1	none (no result: HTT promoter inh, HTT-AS act)
NC(=O)c1ncn([C@@H]2O[C@H](CO)[C@@H](O)[C@@H]2O)c1O	none (no result: p53null 39C kill, p53null 32C kill)
CC1CCCN(C(=O)CSc2c3c(nc4cc(Cl)ccc24)CCCC3)C1 (stereo unspecified)	p53null 39C kill 16µM
COc1ccc2nc(N(Cc3cccnc3)C(=O)c3ccc4c(c3)OCCO4)sc2c1	none
O=C(NCc1cccc(Cl)c1)c1cc2c(s1)-c1ccccc1SC2	none
COc1ccc(CCNC(=O)Cn2nc(C)c3c(C)n(-c4ccc(C)cc4)nc3c2=O)c(OC)c1	HTT promoter inh 2.5µM
Clc1cc(Cl)cc(CNc2ncncc2-c2ccc3c(c2)OCO3)c1	none (no result: p53null 39C kill, p53null 32C kill)
Cc1ccccc1CCNC(=O)c1cc2ccccn2n1	p53null 39C kill 10µM, p53null 32C kill inconclusive (no result: HTT promoter inh, HTT-AS act)
CC(C)(F)C[C@H](N[C@@H](c1ccc(-c2ccc(S(C)(=O)=O)cc2)cc1)C(F)(F)F)C(=O)NC1(C#N)CC1	none (no result: p53null 39C kill, p53null 32C kill)
CCCCOc1ccc(C(=O)Nc2ccc3c(c2)N(C(C)=O)CCC3)cc1	HTT promoter inh 4.5µM
c1ccc(-c2nc(-c3ccccn3)no2)cc1	p53null 39C kill 7.9µM, p53null 32C kill 5.6µM (no result: HTT promoter inh, HTT-AS act)
CC1CCCN(c2ncnc3c2cnn3-c2ccc(F)cc2)C1 (stereo unspecified)	HTT promoter inh inconclusive, p53null 39C kill inconclusive, p53null 32C kill 2.8µM
CC(C)c1ccc(NS(=O)(=O)c2ccc3nc(-c4ccccc4)[nH]c3c2)cc1	HTT promoter inh inconclusive, p53null 39C kill 20µM, p53null 32C kill inconclusive
COc1cc(NC(=O)CSc2nc(-c3ccco3)cc(C(F)(F)F)n2)cc(OC)c1OC	HTT promoter inh 12.6µM, p53null 39C kill inconclusive
O=C(O)C[C@H](O)C[C@H](O)C=Cc1c(C2CC2)nc2ccccc2c1-c1ccc(F)cc1	none (no result: p53null 39C kill, p53null 32C kill)
Cc1ccc(Nc2ncnc3c2nc2n3CCCC2)c(Br)c1	p53null 39C kill 11.2µM, HTT-AS act inconclusive, p53null 32C kill inconclusive
Cc1ccc(NS(=O)(=O)c2cc(Br)cc3c2N(C(=O)C2CC2)CC3)cc1C	HTT promoter inh 5.6µM
CCCn1c(/C=C/c2ccccc2)nc2ccccc21	p53null 39C kill inconclusive, HTT-AS act inconclusive, p53null 32C kill 15.8µM
CNC(=O)[C@H](Cc1ccccc1)NC(=O)[C@H](CC(C)C)[C@H](CSc1cccs1)C(=O)NO	none (no result: p53null 39C kill, p53null 32C kill)
COc1cc(NC(=O)c2ccc(-c3nc(COc4ccccc4)c(C)o3)cc2)cc(OC)c1	HTT promoter inh 14.1µM
COc1ccc(-c2nc3cc(NC(=O)Cc4ccc(Cl)cc4)ccc3o2)cc1OC	HTT promoter inh inconclusive, p53null 39C kill 10µM, p53null 32C kill inconclusive
Cc1ccc(-c2cc(C(=O)NCc3cnn(C)c3C)c3ccccc3n2)cc1C	p53null 39C kill 0.794µM, p53null 32C kill inconclusive
COc1cc(Oc2ccnc3cc(OC)c(OC)cc23)ccc1NC(=O)NC(C)c1nccs1 (stereo unspecified)	none (no result: p53null 39C kill, p53null 32C kill)
COc1cccc(CNC(=O)c2cccc(NC(=O)c3nsc4ccccc34)c2)c1	HTT-AS act inconclusive
CCc1ccc(C2Sc3ccccc3NC3=C2C(=O)c2ccccc23)cc1 (stereo unspecified)	HTT promoter inh inconclusive
CCNC(=O)c1cc2c(-c3cc(OCCN4CCCC4)c(Cl)cc3Cl)nc(N)nc2s1	HTT promoter inh inconclusive (no result: p53null 39C kill, p53null 32C kill)
CCOc1ccccc1C1CC(=O)NC(C)=C1C(=O)OC1CCCCCC1 (stereo unspecified)	HTT promoter inh 32µM
COc1cccc(N2CCN(C(=O)c3ccc(NC(=O)c4nsc5ccccc45)cc3)CC2)c1	HTT promoter inh 14µM
COc1ccc(-c2oc3c(CC=C(C)C)c(OC4O[C@H](CO)[C@@H](O)[C@H](O)[C@@H]4O)cc(O)c3c(=O)c2OC2O[C@@H](C)[C@H](O)[C@@H](O)[C@@H]2O)cc1 (stereo partly specified)	none (no result: p53null 39C kill, p53null 32C kill)
CN(C)c1ccc(-c2nc3ncc(Cl)c(N4CCN(CC(=O)Nc5nccs5)CC4)c3[nH]2)cc1	none (no result: p53null 39C kill, p53null 32C kill)
Cn1c(Nc2ccc(C(F)(F)F)cc2)nc2cc(Oc3ccnc(-c4ncc(C(F)(F)F)[nH]4)c3)ccc21	HTT promoter inh inconclusive (no result: p53null 39C kill, p53null 32C kill)
Cc1ccc(-n2ncc3c(N4CCN(c5ccc(F)cc5)CC4)ncnc32)cc1	none
N#CC(=C(N)Sc1ccccc1N)C(C#N)=C(N)Sc1ccccc1N	HTT promoter inh inconclusive (no result: p53null 39C kill, p53null 32C kill)
O=C(CC(Nc1ccc(Cl)cc1)C(=O)O)c1ccccc1 (stereo unspecified)	p53null 39C kill 14µM, p53null 32C kill inconclusive (no result: HTT promoter inh, HTT-AS act)
CC1(C)[C@H]2CC[C@]3(C)[C@@H](C(=O)C=C4[C@@H]5C[C@@](C)(C(=O)O)CC[C@]5(C)CC[C@]43C)[C@@]2(C)CC[C@@H]1O	none (no result: p53null 39C kill, p53null 32C kill)
Cc1ccc(C2=Nc3ccc(Cl)cc3OC2)cc1	none (no result: p53null 39C kill, p53null 32C kill)
Cc1cc(C(=O)Nc2sc3c(c2C#N)CCCC3)no1	p53null 39C kill 11.2µM, p53null 32C kill 14.1µM (no result: HTT promoter inh, HTT-AS act)
COc1ccc(C2=C(C)C(=O)N(Cc3ccc(C(=O)Nc4ccc(F)cc4C)cc3)S2(=O)=O)cc1	HTT promoter inh 10µM
Cc1cccc(N2CCN(c3ncnc4c3nc3n4CCCCC3)CC2C)c1 (stereo unspecified)	HTT promoter inh 5.01µM, p53null 39C kill inconclusive
Cc1cccc(NS(=O)(=O)c2ccc3nc(-c4ccccc4)[nH]c3c2)c1C	p53null 39C kill 11.2µM, p53null 32C kill inconclusive
CC1CCN(c2nc(-c3ccc(C(C)(C)C)cc3)nc3ccccc23)CC1	p53null 39C kill 12.6µM, p53null 32C kill 12.6µM
O=C(c1cc2ccc3cccnc3c2[nH]1)N1CCCCC1	p53null 39C kill 0.794µM, HTT-AS act inconclusive, p53null 32C kill 2µM
CCOc1ccc(C(=O)Nc2ccc(S(=O)(=O)N(Cc3ccccc3)c3ccccc3)cc2)cc1	HTT promoter inh 1.8µM
CC1=C(C(=O)Nc2ccc(Cl)cc2)C(c2ccccc2)n2ncc(C(=O)Nc3ccccc3)c2N1 (stereo unspecified)	HTT promoter inh 25.1µM

Compound activity as filed in PubChem.
